Results filed as inconclusive are left out. Values without a mark were called inactive. Activity calls are given as the source filed them. The call rests on the fitted dose curve; in most records, active means well fitted inhibition curve with a large enough effect; inconclusive means small, poorly fitted or top-dose-only effect; inactive means flat fitted curve, though single readings scatter.

Results on 40 compounds are retold here after PubChem BioAssay (NCATS).
On the % scale 0 is the no-effect control and ±100 the full control effect; potency means the concentration at half of the fitted maximal effect.

Sequence of Dual specificity protein kinase CLK4 (Homo sapiens) (Q9HAZ1 whole entry, looked up): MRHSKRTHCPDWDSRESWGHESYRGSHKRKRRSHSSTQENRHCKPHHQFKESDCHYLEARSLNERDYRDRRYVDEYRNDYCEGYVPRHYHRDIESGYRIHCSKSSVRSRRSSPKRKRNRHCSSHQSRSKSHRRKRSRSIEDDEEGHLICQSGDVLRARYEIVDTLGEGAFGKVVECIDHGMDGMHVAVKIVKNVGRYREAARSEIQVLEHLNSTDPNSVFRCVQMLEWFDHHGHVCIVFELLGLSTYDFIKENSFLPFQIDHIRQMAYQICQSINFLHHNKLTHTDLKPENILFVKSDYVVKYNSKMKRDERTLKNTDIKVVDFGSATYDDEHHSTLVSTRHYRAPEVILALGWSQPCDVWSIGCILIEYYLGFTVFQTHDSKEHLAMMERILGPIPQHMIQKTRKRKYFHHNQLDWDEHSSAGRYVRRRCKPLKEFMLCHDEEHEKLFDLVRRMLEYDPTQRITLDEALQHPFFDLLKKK

The target of the assay is Dual specificity protein kinase CLK4 (Homo sapiens) (UniProt Q9HAZ1). As to the kind of experiment: qHTS Assay for Inhibitors of CDC-like Kinase 4 (ADP-Glo Assay) (AID 1771). Further: nearly all actives have a fitted effect of over 70% in size. The following applies: recombinant CLK4, ADP-Glo luminescence; series mostly up to 80 µM; activity change, negative = inhibition: at the top concentration. How it is done:
NIH Molecular Libraries Probe Production Centers Network [MLPCN] NIH Chemical Genomics Center [NCGC] MLPCN Grant: 1R03MH084827-01 Assay Submitter (PI): Tom Misteli NCGC Assay Overview: Clk4 (Invitrogen, cat# PV3839) was assayed using ATP and the RS repeat peptide (AnaSpec cat # 61722) as substrates. In the assay, the ADP levels were detected using Promega ADP-Glo technology wherein the remaining ATP from the kinase reaction is first depleted with an ATPase reagent followed by a reagent that contains and enzyme which converts the ADP produced to ATP as well as Ultra-Glo luciferase and D-luciferin which generates a bioluminescence signal from the ATP. The positive control for the assay was TG003 (Sigma-Aldrich, cat# 300801-52-9) which has been described as an inhibitor of Clk 4[1].
NCGC Assay Protocol Summary: Two uL/well of substrate-buffer solution (100 uM RS peptide, 1 uM ATP, 1x ADP-Glo Buffer A, 2 mM MgCl2, 0.5 mM EGTA, 2.5 mM DTT, 0.01% Triton X-100, final concentrations) was dispensed into 1536-well plates (Greiner, solid white, medium binding assay plates) with the Aurora Discovery BioRAPTR Flying Reagent Dispenser (FRD; Beckton-Dickenson). Twenty-three nanoliter of compound and control solutions were transferred to the assay plate using a Kalypsys pin-tool followed by 0.5 uL/well Clk4-buffer solution (25 nM Clk4, 1x ADP-Glo Buffer A, 2 mM MgCl2, 0.5 mM EGTA, 2.5 mM DTT, 0.01% Triton X-100 final concentration) dispensing for a total kinase reaction volume of 2.5 uL/ well. After 1 hr of room-temperature incubation, 2.5 uL ADP-Glo reagent was added and incubated at room temperature for 45 min to stop the kinetic reaction and degrade residual ATP. The ADP product was then converted to ATP by adding 5 uL per well of ADP-Glo Reagent II to yield a total assay volume of 10 uL/ well. Luminescence was detected after 30 min room temperature incubation with the Perkin Elmer Viewlux.
On the technique in general: Quantitative high-throughput screening tests each substance at several concentrations.
With `Cn1c(=O)c(-c2ccccc2)nc2cnc(N3CCOCC3)nc21`, the “activity change, negative = inhibition” value is -12.4%.
For `COc1cccc(-c2nc(NCc3cccnc3)c3ccccc3n2)c1`, the Potency is 17.8 µM (active).
On to `COc1ccc(Oc2ncc3nc(-c4ccc(F)cc4)c(=O)n(CCC#N)c3n2)cc1`, for which the “activity change, negative = inhibition” value was 8.67%.
For the compound `COc1ccc2[nH]cc(CCNc3ncnc4ccc(-c5cccc(C#N)c5)cc34)c2c1`, the Potency was 15.8 µM (active).
Consider `CCNc1ncc2nc(-c3ccc(OC)cc3)c(=O)n(C)c2n1`, for which the “activity change, negative = inhibition” value was -19.2%.
Regarding `Clc1ccccc1-c1ccc2ncnc(NCCN3CCOCC3)c2c1`, the Potency is 25.1 µM (active).
As for `COc1ccc2[nH]cc(CCNc3ncncc3-c3ccccc3C)c2c1`, the Potency was 28.2 µM (active).
Turning to `COc1ccc2[nH]cc(CCNc3ncncc3-c3ccoc3)c2c1`, the Potency is 15.8 µM (active).
The same measure, in the same setting: as for `COc1ccc2[nH]cc(CCNc3ncncc3-c3ccccc3Cl)c2c1`, the figure is 10 µM (active).
Take `CCNc1ncc2nc(CCc3ccccc3)c(=O)n(CCC#N)c2n1`: the “activity change, negative = inhibition” value is -4.58%.
On to `COc1ccc2[nH]cc(CCNc3ncnc4ccc(-c5ccccc5OC)cc34)c2c1`, for which the Potency was 25.1 µM (active).
For the compound `N#CCCn1c(=O)c(-c2cccc(C#N)c2)nc2cnc(Oc3cccc(Cl)c3)nc21`, the “activity change, negative = inhibition” value was -1.9%.
The same measure, in the same setting: for `O=c1c(CCc2ccccc2)nc2cnc(N3CCOCC3)nc2n1-c1ccccc1` the value was -7.04%; for `COc1ccc(CNc2ncncc2-c2ccccc2OC)c(OC)c1`, -15.4%.
`COc1cccc(-c2ccc3ncnc(NCc4ccc(OC)cc4OC)c3c2)c1`: the Potency is 3.16 µM (active).
`O=c1c(-c2cccc(F)c2)nc2cncnc2n1Cc1ccc(F)cc1`: the “activity change, negative = inhibition” value is 8.22%.
As to `N#Cc1cccc(-c2nc(NCCN3CCOCC3)c3ccccc3n2)c1`, the Potency was 6.31 µM (active).
Regarding `CN1CCN(c2ncc3nc(-c4cn(C)c5ccccc45)c(=O)n(CCC#N)c3n2)CC1`, the “activity change, negative = inhibition” value was -11.5%.
For the compound `CCNc1ncc2ncc(=O)n(Cc3ccc(F)cc3)c2n1`, the Potency was 6.31 µM (active).
As to `Cn1cc(-c2nc3cnc(N4CCNCC4)nc3n(CCc3ccccc3)c2=O)c2ccccc21`, the “activity change, negative = inhibition” value was -6.01%.
For the compound `COc1ccccc1CNc1ccnc(-c2cccnc2)n1`, the Potency was 28.2 µM (active).
Take `Cn1cc(-c2nc3cnc(N4CCNCC4)nc3n(C3CC3)c2=O)c2ccccc21`: the “activity change, negative = inhibition” value is -14.7%.
On to `CN1CCN(c2ncnc3ccc(-c4cccc(C#N)c4)cc23)CC1`, for which the Potency was 15.8 µM (active).
On to `COc1ccccc1-c1nc(N2CCN(C)CC2)c2ccccc2n1`, for which the “activity change, negative = inhibition” value is -4.61%.
Turning to `COc1cccc(-c2nc(N(C)C)c3ccccc3n2)c1`, the Potency is 7.08 µM (active).
As for `Cc1noc(C)c1-c1nc(N2CCN(C)CC2)c2ccccc2n1`, the Potency is 28.2 µM (active).
Consider `COc1cccc(Cn2c(=O)c(CCc3ccccc3)nc3cnc(N(C)C)nc32)c1`, for which the “activity change, negative = inhibition” value was -9.61%.
`O=c1c(CCc2ccccc2)nc2cncnc2n1Cc1ccccc1`: the “activity change, negative = inhibition” value was -9.58%.
The same measure, in the same setting: for `COc1ccc(Oc2ncc3nc(-c4cccc(C#N)c4)c(=O)n(CCC#N)c3n2)cc1` the value was -10.2%.
On to `COCCNc1ncnc2ccc(-c3ccccc3OC)cc12`, for which the Potency was 10 µM (active).
Take `CN(C)C(=O)c1ccc(-c2cc(NCc3ccccc3)ncn2)cc1`: the Potency was 31.6 µM (active).
In the case of `c1ccc2c(NCCN3CCOCC3)nc(-c3ccoc3)nc2c1`, the “activity change, negative = inhibition” value was -15%.
Turning to `CCNc1ncc2nc(C)c(=O)n(CCc3ccccc3)c2n1`, the Potency was 7.94 µM (active).
As to `COc1ccc(CNc2cc(-c3cccc(NS(C)(=O)=O)c3)ncn2)c(OC)c1`, the “activity change, negative = inhibition” value is -26.6%.
Take `N#Cc1cccc(-c2ccc3ncnc(NCc4cccs4)c3c2)c1`: the Potency was 8.91 µM (active).
Consider `COc1ccccc1CNc1nc(-c2ccoc2)nc2ccccc12`, for which the “activity change, negative = inhibition” value is -9.13%.
For the compound `CN(C)c1ccc(-c2nccc(Nc3ccc(F)cc3)n2)cc1`, the Potency was 14.1 µM (active).
On the same count and under the same terms, for `Cc1cnc(CNc2ncnc3ccc(-c4ccccc4Cl)cc23)cn1` the value was 14.1 µM (active).
With `COCCn1c(=O)c(-c2ccc(F)cc2)nc2cnc(Nc3cccc(OC)c3)nc21`, the “activity change, negative = inhibition” value is 0.59%.
Turning to `COc1cccc(Nc2ncc3ncc(=O)n(Cc4ccc(F)cc4)c3n2)c1`, the Potency was 2.51 µM (active).
